Screens deposited in PubChem by several laboratories.
TIM10 inh: inhibits growth of TIM10 yeast strain | actives 1.4% (n = 330,000) | S. cerevisiae TIM10 strain growth, BacTiter-Glo luminescence, 24 h | inhibition, % at 10 µM | AID 463195;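 active = inhibition of 40% or more at the single tested concentration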;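 note: wild-type TIM10 isogenic control strain grown at permissive 25 °C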
tim10-1 inh: tim10-1 yeast growth inhibition; S. cerevisiae tim10-1 ts strain growth, BacTiter-Glo, 24 h; inhibition, % at 20 µM; actives 2.2% (n = 330,000);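 active = inhibition of at least 40%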;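 note: mutant grown at 25 °C; 0% = DMSO wells with yeast and 100% = wells holding no yeast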
NALP3 yeast inh: blocks the NALP3 inflammasome reconstituted in yeast. inhibition, % at 10 µM. actives 0.39% (n = 330,000). Yeast reconstituted NLRP3/ASC/caspase-1, beta-gal luminescence, 24 h;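 active = inhibition of 50% or more; inactive = inhibition below 50%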;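 note: plate controls were induced DMSO wells for no effect and uninduced yeast grown without galactose for full effect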
SKKanGAS inh: SKKanGAS growth inhibition; S. pyogenes SKKanGAS, kanamycin growth, BacTiter-Glo, 6 h; inhibition, % at 7.5 µM; actives 1.3% (n = 300,000); AID 1662;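 active = mean replicate score, as percent of positive control median, at least 50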;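 note: strain carries kanamycin resistance gene driven by streptokinase promoter and grows in 40 µg/ml kanamycin; loss of luminescence reflects streptokinase promoter inhibition or plain growth inhibition; 0% = median of DMSO wells and 100% = positive control at its reference dose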
PfHsp90 yeast 2: growth inhibition of yeast expressing Plasmodium Hsp90; S. cerevisiae expressing PfHsp90, BacTiter-Glo ATP, 48 h; yeast lacking PDR1 and PDR3 efflux regulators; inhibition, % at 9.4 µM; actives 0.32% (n = 310,000); AID 504621;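 active = every replicate shows inhibition above about 80%, whatever the replicate mean, limit read from the data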;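 note: 0% = DMSO neutral controls and 100% = 20 µM radicicol positive controls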
tim23-1 inh: tim23-1 yeast growth inhibition; AID 463212; S. cerevisiae tim23-1 growth, BacTiter-Glo luminescence, 24 h; actives 1.3% (n = 330,000); inhibition, % at 20 µM;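 active = growth inhibition of the mutant yeast at or above 50%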;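 note: temperature-sensitive mutant grown at 25 °C; plate controls were DMSO-treated mutant yeast for no effect and medium wells lacking yeast for full effect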
tim10-1 confirm: tim10-1 yeast growth inhibition, confirmed; shares compounds with tim10-1 inh; S. cerevisiae tim10-1 ts strain growth, BacTiter-Glo, 24 h; inhibition, % at 20 µM; actives 56% (n = 7,400); AID 463213;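 active = inhibition of yeast growth at or above a set limit in either of two repeat tests at 20 µM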;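 note: tim10-1 mutant grown at permissive 25 °C to find synthetic lethal compounds; 0% = DMSO yeast wells and 100% = medium wells without yeast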
TIM10 conf: confirmation of TIM10 yeast growth inhibitors. AID 463215. actives 63% (n = 4,600). shares compounds with TIM10 inh. inhibition, % at 10 µM. S. cerevisiae tim10 strain growth, BacTiter-Glo luminescence, 24 h;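 active = inhibition of yeast growth at or above a set limit in either of two replicates at 10 µM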;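 note: this counterscreen used the strain with wild-type TIM10; 0% = yeast with DMSO and 100% = medium wells lacking yeast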
tim23-1 confirm: tim23-1 yeast growth inhibition, confirmed | shares compounds with tim23-1 inh | S. cerevisiae tim23-1 growth, BacTiter-Glo luminescence, 24 h | inhibition, % at 20 µM | actives 83% (n = 4,400);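 active = inhibition above about 39% in either of two replicate wells at 20 µM, limit read from the data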;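 note: temperature-sensitive tim23-1 mutant grown at 25 °C; 0% = DMSO wells with yeast and 100% = medium wells without yeast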
An asterisk follows results filed as active; ? = inconclusive; / = no result shown. This is a sample that favours compounds with a hit; in the whole collection about 4.6% have one here.

SMILES	TIM10 inh	tim10-1 inh	NALP3 yeast inh	SKKanGAS inh	PfHsp90 yeast 2	tim23-1 inh	tim10-1 confirm	TIM10 conf	tim23-1 confirm
CC1=CC(=O)C=C(C)C1=NOc1ccccc1[N+](=O)[O-]	72.2*	77.9*	1.8	2.6	27.0	65.6*	75.7*	18.2	83.2*
Clc1ccc(N=c2ssnc2Cl)nc1	85.2*	56.7*	34.3	25.4	120.3*	62.1*	76.8*	47.5*	89.9*
O=C(CSc1ccc(Cl)cc1)N/N=C/c1ccc([N+](=O)[O-])o1	32.8	61.6*	8.0	?	2.0	54.7*	36.9*	/	56.5*
Cc1nc(SCC(=O)Nc2ccc(CN3CCCC3)cc2)c2c(C)c(C)sc2n1	50.7*	50.9*	25.4	/	/	53.4*	61.5*	37.9*	56.6*
CC(C)(C)OC(=O)NN=C(c1ccc(O)cc1)c1ccc(O)cc1	2.5	-7.4	8.2	8.3	10.1	-7.5	/	/	/
NC(=O)N=Nc1c2[nH]c3ccccc3nc-2c2ccccc12	52.5*	43.8*	42.2	72.1*	67.9	55.8*	44.7*	62.4*	51.9*
O=[N+]([O-])c1ccccc1/C=C/c1ccc2ccccc2n1	2.4	-3.5	29.1	-3.1	-14.4	22.1	/	/	/
O=C(N/C(=C/c1ccco1)C(=O)N1CCCC1)c1cccs1	3.0	14.5	17.1	-1.3	-26.3	5.1	/	/	/
N#C/C(=C\c1cccnc1)C(=O)Nc1cccc(Cl)c1	50.2*	48.1*	10.0	2.2	20.4	85.0*	34.0*	23.6	77.8*
O=C(O)CCn1c(=S)n(CCC(=O)O)c2ccccc21	-17.5	-6.6	5.0	-1.5	-3.5	7.1	/	/	/
Oc1c(Br)cc(Cl)cc1C=Nc1ccccc1Br	38.1	45.9*	4.1	8.0	-0.3	84.1*	25.2	/	78.7*
O=S(=O)(Nc1ccc(F)cc1Cl)c1ccc(-c2cnc(C3CC3)o2)cc1	17.9	53.2*	18.9	9.2	-36.2	54.6*	16.6	/	48.9*
O=C(N/N=C/c1coc2ccc(Cl)cc2c1=O)c1ccc(O)cc1	31.0	49.5*	2.5	2.2	49.2	84.3*	-1.0	/	48.8*
COc1ccccc1-c1cn[nH]c1-c1ccc(OCc2ccccc2)cc1O	28.8	-3.3	11.8	48.0	-10.9	29.4	/	/	/
Cc1cc(C)n2nc(/C(C#N)=C/c3ccccn3)c(C#N)c2n1	51.1*	61.7*	32.5	4.0	-1.0	51.9*	58.0*	52.4*	75.4*
CS(=O)(=O)c1ccc2nc(NC(=O)c3cccs3)sc2c1	31.5	44.3*	-2.0	/	32.0	60.5*	41.5*	/	53.8*
CCOc1ccc(/C=N/NC(=O)c2cccc3ccccc23)c(OCC)c1	-8.1	-2.5	18.5	-1.6	3.8	3.0	/	/	/
Cc1ccccc1/C=C1\C(=O)Nc2ccc(F)cc21	25.8	43.6*	32.6	-1.2	-27.3	53.0*	38.0*	/	60.8*
COc1ccc(-c2nc(-c3ccccc3)c(-c3cc([N+](=O)[O-])ccc3C)[nH]2)cc1O	16.6	43.6*	-2.9	2.5	16.3	52.8*	36.4*	/	58.0*
CCN(CC)S(=O)(=O)c1ccc2[nH]c(=O)cc(C(=O)Nc3ccccc3N3CCCC3)c2c1	0.2	3.0	10.5	22.9	-5.8	-6.7	/	/	/
O=C(Nc1cccc(-c2ccc(N3CCOCC3)nn2)c1)c1ccc(Cl)cc1	-3.1	1.0	2.9	36.1	18.1	-1.2	/	/	/
Cc1ccc(C(=O)Oc2oc(-c3ccco3)nc2C=Nc2ccc(Cl)cc2)cc1	36.6	49.6*	26.5	-1.0	13.3	50.4*	35.3*	/	66.5*
COc1cc(/C=N/NS(=O)(=O)c2ccc(C)cc2)ccc1OCc1cccc(C(=O)O)c1	-11.2	-7.0	7.7	10.6	-2.7	19.8	/	/	/
Cc1nn(-c2ccccc2)c2c1C1(C(=O)N3c4c(cccc41)C(C)CC3(C)C)C(C#N)=C(N)O2 (stereo not given)	51.9*	74.7*	3.3	11.7	-15.7	68.7*	72.8*	42.8*	77.8*
CCCn1ncc(C(=O)NC2CCCN(Cc3ccc(Cl)cc3)C2)c1C (stereo not given)	-0.1	9.7	7.6	0.9	1.9	12.0	/	/	/
SMILES	TIM10 inh	tim10-1 inh	NALP3 yeast inh	SKKanGAS inh	PfHsp90 yeast 2	tim23-1 inh	tim10-1 confirm	TIM10 conf	tim23-1 confirm
CCCn1c(NC(=O)c2ccco2)nc2ccccc21	25.3	35.4	37.3	-10.5	/	41.7	/	/	/
CCOC(=O)N1CCN(C(=O)c2ccc3nc(N4CCC(C)CC4)sc3c2)CC1	27.2	36.8	18.3	4.5	13.0	22.9	/	/	/
Cc1c(CCC(=O)NC2CC2)c(=O)oc2c(C)c(O)ccc12	-1.3	-7.8	-5.9	-3.2	-6.8	-3.7	/	/	/
O=C(NC(=S)Nc1cccc(C(F)(F)F)c1)c1ccc2nonc2c1	26.9	50.7*	16.7	0.0	/	55.7*	22.3	/	63.0*
COc1ccc2c3n(nc2c1)CCN=C3c1cc(Cl)c(N)c(Cl)c1	28.9	42.0*	9.7	/	4.8	54.7*	18.2	/	51.2*
FC(F)(F)c1cccc(NC(=S)Nc2ccc(Cl)c(Cl)c2)c1	75.6*	72.9*	5.0	96.3*	9.4	85.8*	82.0*	73.3*	89.8*
CN(c1ccc(O)cc1)c1nc(-c2cccs2)cs1	63.6*	48.9*	27.4	3.1	-2.0	71.7*	43.6*	57.2*	52.1*
Cc1ccc(S(=O)(=O)CC(=O)Nc2nc(-c3ccccc3)cs2)cc1	28.9	44.0*	26.1	2.1	/	52.3*	45.0*	/	46.9*
O=C(CSc1ccc2nnc(CCNC(=O)c3ccccc3)n2n1)NCc1ccco1	12.0	-2.6	14.1	0.9	6.1	-1.2	/	/	/
CCOCCCNC(=O)/C(C#N)=C/c1ccc(Cl)c([N+](=O)[O-])c1	65.9*	47.3*	-3.4	-2.5	-9.2	86.1*	72.8*	81.9*	88.2*
CCn1cc(C(=O)N2CCN(c3ccccn3)CC2)c(=O)c2cc(S(=O)(=O)N(C)C3CCCCC3)ccc21	0.3	6.7	14.3	-4.1	10.4	0.2	/	/	/
Cc1cc(C(=O)COc2cccnc2[N+](=O)[O-])c(C)n1Cc1cccs1	-0.1	10.5	13.4	-3.8	-7.7	-14.1	/	/	/
Cc1nn(-c2ccccc2)c(Cl)c1/C=N/NC(=O)c1[nH]ncc1Br	-3.8	17.9	3.4	-1.4	19.8	13.8	/	/	/
Cc1ccc(Nc2ccc([N+](=O)[O-])nc2[N+](=O)[O-])cc1	42.3*	42.1*	17.5	0.8	0.7	52.8*	26.6	25.1	43.4*
